{"source": "the supplement of paper PMC10849652", "note": "Of roughly 7,900 targets only a part is listed; those with a hit were picked by preference. About 0.6% of all pairs of compound and target were hits. Values without a mark were called inactive."}
{"compound": "CC[C@H](C)N1C=C(C2=C(C=C(C=C21)C3=CN=C(C=C3)N4CCNCC4)C(=O)NCC5=C(C=C(NC5=O)C)C)C", "assay": "log2 fold change, soluble protein after heating vs DMSO (PISA); higher = thermal stabilisation; K562 cells, 10 uM, 30 min; active = over 0.2 and 3.5 SD of the protein, either way, in both replicates (recomputed)", "how_it_was_run": "(§1)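 K562 cells at 2×10^6 cells/mL were exposed to 10 μM compound for 30 min, then aliquots were heated for 3 min across 48°C-58°C, pooled, and extracted in PBS containing 0.5% NP-40 at 4°C. The supernatant after 21,000xg for 90 min was taken as soluble protein and measured by TMTpro 16plex LC-MS/MS with channel sums equalised. Thermal stability is reported relative to control samples, with values from duplicates. Fold changes are given on a log2 scale.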"}
{"target": "NOB1 (UniProt Q9ULX3)", "log2 fold change": 0.093}
{"target": "MRPS25 (UniProt P82663)", "log2 fold change": 0.145}
{"target": "NACC1 (UniProt Q96RE7)", "log2 fold change": 0.112}
{"target": "NEMP1 (UniProt O14524)", "sequence (O14524 whole entry, looked up)": "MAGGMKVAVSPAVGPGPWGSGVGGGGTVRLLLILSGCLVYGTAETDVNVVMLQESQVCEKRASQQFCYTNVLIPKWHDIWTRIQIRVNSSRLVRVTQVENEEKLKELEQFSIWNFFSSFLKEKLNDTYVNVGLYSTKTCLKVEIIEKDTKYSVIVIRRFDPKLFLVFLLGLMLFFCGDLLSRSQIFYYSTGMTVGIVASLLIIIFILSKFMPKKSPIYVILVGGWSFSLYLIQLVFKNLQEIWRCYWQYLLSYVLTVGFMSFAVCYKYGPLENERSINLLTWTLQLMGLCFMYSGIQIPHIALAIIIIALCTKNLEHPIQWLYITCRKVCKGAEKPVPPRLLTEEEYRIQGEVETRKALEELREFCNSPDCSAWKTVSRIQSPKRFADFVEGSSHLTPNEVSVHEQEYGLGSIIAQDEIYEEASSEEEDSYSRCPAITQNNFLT", "log2 fold change": -0.023}
{"target": "MTHFD1 (UniProt P11586)", "log2 fold change": 0.035}
{"target": "OXSM (UniProt Q9NWU1)", "log2 fold change": -0.022}
{"target": "MT-ATP6 (UniProt P00846)", "log2 fold change": -0.057}
{"target": "OTUD4 (UniProt Q01804)", "log2 fold change": 0.009}
{"target": "MRPL50 (UniProt Q8N5N7)", "log2 fold change": -0.063}
{"target": "NFATC2 (UniProt Q13469)", "log2 fold change": 0.19}
{"target": "NUP205 (UniProt Q92621)", "log2 fold change": 0.079}
{"target": "MRPS24 (UniProt Q96EL2)", "log2 fold change": 0.126}
{"target": "MINK1 (UniProt Q8N4C8)", "log2 fold change": 0.056}
{"target": "NUP85 (UniProt Q9BW27)", "log2 fold change": -0.008}
{"target": "NOP56 (UniProt O00567)", "log2 fold change": 0.034}
{"target": "P4HA2 (UniProt O15460)", "log2 fold change": -0.006}
{"target": "NCAPH (UniProt Q15003)", "log2 fold change": 0.051}
{"target": "MRPS15 (UniProt P82914)", "log2 fold change": 0.163}
{"target": "NA, A0A096LPI6", "log2 fold change": -0.056}
{"target": "NQO1 (UniProt P15559)", "log2 fold change": "0.276 (active)"}
{"target": "NIBAN1 (UniProt Q9BZQ8)", "sequence (Q9BZQ8 whole entry, looked up)": "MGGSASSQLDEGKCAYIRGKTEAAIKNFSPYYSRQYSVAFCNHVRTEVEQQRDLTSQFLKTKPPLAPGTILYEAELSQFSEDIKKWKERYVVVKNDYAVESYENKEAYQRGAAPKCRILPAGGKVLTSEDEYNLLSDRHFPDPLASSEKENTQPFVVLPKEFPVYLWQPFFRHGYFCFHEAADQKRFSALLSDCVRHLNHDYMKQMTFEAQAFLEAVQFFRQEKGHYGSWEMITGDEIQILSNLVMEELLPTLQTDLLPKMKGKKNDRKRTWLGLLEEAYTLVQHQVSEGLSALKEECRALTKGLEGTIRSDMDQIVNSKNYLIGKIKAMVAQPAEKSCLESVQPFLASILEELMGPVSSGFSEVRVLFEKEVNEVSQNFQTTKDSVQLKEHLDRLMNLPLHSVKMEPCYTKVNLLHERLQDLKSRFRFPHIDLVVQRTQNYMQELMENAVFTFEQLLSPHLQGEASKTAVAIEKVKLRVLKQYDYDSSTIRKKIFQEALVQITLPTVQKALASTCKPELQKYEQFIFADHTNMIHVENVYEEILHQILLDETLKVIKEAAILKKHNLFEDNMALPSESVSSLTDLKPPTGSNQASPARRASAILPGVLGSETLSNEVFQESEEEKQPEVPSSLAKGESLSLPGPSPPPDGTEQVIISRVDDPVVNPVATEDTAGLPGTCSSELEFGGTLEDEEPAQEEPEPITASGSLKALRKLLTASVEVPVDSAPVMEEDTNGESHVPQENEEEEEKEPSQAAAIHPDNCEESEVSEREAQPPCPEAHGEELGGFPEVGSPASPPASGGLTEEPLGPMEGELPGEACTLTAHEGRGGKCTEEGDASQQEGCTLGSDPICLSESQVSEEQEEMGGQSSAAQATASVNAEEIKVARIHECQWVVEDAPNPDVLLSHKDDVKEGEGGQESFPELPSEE", "log2 fold change": 0.073}
{"target": "MPHOSPH10 (UniProt O00566)", "log2 fold change": 0.084}
{"target": "NCAPD2 (UniProt Q15021)", "log2 fold change": 0.081}
{"target": "NFATC2IP (UniProt Q8NCF5)", "sequence (Q8NCF5 whole entry, looked up)": "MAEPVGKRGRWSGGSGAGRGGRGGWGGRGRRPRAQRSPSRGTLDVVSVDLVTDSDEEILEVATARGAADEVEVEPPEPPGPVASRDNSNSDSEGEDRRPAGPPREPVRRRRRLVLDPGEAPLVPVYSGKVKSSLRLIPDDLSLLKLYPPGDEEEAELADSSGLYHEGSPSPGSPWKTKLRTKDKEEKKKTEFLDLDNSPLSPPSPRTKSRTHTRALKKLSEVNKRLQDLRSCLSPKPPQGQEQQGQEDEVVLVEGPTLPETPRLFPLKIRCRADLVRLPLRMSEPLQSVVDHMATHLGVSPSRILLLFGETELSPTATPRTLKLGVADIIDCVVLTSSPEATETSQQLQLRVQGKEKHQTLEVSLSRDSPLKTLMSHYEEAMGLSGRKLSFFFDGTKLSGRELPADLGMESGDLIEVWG", "log2 fold change": 0.069}
{"target": "NARS2 (UniProt Q96I59)", "log2 fold change": 0.045}
{"target": "NMT2 (UniProt O60551)", "log2 fold change": 0.039}
{"target": "MTHFS (UniProt P49914)", "log2 fold change": 0.034}
{"target": "NUCKS1 (UniProt Q9H1E3)", "log2 fold change": -0.028}
{"target": "MYH11 isoform 2 (UniProt P35749)", "log2 fold change": 0.042}
{"target": "NUP160 (UniProt Q12769)", "log2 fold change": 0.005}
{"target": "NDUFA12 (UniProt Q9UI09)", "sequence (Q9UI09 whole entry, looked up)": "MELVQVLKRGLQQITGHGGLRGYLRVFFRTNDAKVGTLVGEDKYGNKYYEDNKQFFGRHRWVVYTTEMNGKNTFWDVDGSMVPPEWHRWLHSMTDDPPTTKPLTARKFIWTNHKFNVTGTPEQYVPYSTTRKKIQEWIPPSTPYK", "log2 fold change": 0.081}
{"target": "NUDT21 (UniProt O43809)", "log2 fold change": -0.033}
{"target": "NCOA7 (UniProt Q8NI08)", "sequence (Q8NI08 whole entry, looked up)": "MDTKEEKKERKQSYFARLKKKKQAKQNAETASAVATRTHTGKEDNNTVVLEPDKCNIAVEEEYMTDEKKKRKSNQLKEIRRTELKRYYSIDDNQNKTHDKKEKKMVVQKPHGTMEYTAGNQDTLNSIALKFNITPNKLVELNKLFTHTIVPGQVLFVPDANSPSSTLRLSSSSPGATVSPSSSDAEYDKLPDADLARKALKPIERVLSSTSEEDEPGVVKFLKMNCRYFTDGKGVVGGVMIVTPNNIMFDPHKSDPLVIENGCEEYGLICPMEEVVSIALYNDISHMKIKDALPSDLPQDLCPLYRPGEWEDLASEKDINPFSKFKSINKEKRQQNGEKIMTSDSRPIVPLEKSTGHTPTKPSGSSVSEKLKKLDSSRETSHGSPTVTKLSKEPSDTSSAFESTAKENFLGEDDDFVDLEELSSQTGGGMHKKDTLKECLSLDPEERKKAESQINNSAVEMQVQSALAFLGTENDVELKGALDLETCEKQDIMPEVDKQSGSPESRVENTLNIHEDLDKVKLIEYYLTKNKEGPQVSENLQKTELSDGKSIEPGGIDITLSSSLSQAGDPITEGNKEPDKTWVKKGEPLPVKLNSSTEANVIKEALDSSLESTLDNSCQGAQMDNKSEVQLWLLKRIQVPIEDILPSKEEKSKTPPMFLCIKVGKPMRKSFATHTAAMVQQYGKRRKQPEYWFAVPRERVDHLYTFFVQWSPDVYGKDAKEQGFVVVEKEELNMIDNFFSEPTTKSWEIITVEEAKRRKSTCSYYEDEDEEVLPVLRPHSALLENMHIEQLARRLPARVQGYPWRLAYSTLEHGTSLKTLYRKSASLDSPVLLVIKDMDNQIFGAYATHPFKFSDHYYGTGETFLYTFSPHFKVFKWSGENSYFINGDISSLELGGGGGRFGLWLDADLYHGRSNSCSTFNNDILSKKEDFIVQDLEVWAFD", "log2 fold change": 0.124}
{"target": "MON2 isoform 5 (UniProt Q7Z3U7)", "sequence (Q7Z3U7 whole entry, looked up)": "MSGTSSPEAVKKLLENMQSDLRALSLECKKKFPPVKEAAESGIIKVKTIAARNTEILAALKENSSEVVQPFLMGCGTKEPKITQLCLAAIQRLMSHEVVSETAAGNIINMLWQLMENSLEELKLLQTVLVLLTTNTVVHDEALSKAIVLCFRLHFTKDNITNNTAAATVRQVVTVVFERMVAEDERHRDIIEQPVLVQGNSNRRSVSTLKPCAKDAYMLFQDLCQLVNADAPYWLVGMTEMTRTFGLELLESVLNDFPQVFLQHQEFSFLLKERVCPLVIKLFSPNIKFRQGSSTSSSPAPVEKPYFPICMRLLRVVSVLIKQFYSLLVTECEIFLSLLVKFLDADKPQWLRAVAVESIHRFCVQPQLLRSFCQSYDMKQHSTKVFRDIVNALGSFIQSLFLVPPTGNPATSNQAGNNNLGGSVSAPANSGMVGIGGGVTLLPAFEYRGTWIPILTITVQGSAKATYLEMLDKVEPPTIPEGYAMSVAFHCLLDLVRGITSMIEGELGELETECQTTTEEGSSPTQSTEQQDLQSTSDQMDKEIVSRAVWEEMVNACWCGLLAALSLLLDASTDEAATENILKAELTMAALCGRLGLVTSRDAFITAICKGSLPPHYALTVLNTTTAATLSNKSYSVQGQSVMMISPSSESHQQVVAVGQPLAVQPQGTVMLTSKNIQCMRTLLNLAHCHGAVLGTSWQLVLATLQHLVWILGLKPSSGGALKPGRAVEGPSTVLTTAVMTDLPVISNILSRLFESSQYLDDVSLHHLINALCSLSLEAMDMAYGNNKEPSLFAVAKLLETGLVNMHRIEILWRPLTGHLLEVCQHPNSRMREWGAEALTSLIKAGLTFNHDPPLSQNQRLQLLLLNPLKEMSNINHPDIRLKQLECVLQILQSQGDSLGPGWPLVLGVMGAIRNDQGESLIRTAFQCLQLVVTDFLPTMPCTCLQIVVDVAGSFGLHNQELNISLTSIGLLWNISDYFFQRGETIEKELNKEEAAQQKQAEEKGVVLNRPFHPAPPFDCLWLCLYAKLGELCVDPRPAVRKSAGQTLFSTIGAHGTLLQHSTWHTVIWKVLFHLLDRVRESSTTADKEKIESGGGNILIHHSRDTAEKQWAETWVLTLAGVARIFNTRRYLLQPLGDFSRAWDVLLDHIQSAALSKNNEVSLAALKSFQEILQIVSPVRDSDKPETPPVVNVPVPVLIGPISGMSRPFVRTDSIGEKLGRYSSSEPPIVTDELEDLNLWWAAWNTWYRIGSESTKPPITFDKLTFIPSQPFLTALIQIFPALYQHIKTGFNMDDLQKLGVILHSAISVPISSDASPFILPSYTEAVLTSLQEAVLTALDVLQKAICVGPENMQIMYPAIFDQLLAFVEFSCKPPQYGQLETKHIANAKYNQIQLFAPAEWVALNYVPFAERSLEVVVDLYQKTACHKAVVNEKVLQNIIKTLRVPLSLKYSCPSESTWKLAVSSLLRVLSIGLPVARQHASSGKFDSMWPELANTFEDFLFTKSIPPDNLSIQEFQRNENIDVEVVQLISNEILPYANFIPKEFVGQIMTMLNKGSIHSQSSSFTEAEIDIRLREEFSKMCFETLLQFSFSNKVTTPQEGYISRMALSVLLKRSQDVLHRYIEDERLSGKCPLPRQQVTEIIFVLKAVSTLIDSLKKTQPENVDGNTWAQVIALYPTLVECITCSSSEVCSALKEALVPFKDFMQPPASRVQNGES", "log2 fold change": 0.06}
{"target": "NMRAL1 (UniProt Q9HBL8)", "sequence (Q9HBL8 whole entry, looked up)": "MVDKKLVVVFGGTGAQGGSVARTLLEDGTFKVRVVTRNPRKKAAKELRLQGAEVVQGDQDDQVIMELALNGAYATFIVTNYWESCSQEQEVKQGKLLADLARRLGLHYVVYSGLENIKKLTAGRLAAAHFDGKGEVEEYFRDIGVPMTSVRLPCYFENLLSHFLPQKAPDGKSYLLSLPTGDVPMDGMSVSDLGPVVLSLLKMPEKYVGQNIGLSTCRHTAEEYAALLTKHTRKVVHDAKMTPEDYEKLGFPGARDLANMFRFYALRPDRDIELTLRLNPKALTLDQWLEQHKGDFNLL", "log2 fold change": 0.105}
{"target": "NMNAT1 (UniProt Q9HAN9)", "log2 fold change": -0.007}
{"target": "MND1 (UniProt Q9BWT6)", "log2 fold change": -0.036}
{"target": "NUDT16 (UniProt Q96DE0)", "log2 fold change": -0.059}
{"target": "NGLY1 (UniProt Q96IV0)", "log2 fold change": 0.04}
{"compound": "CC[C@H](C)[C@@H](C(=O)N[C@@H]([C@@H](C)O)C(=O)N[C@@H](CC(C)C)C(=O)[C@]1(CO1)C)NC(=O)[C@H]([C@@H](C)CC)N(C)C(=O)C [epoxomicin]", "assay": "log2 fold change, soluble protein after heating vs DMSO (PISA); higher = thermal stabilisation; K562 cells, 10 uM, 30 min; active = over 0.2 and 3.5 SD of the protein, either way, in both replicates (recomputed)", "how_it_was_run": "as §1"}
{"target": "NOB1 (UniProt Q9ULX3)", "log2 fold change": -0.02}
{"target": "MRPS25 (UniProt P82663)", "log2 fold change": -0.126}
{"target": "NACC1 (UniProt Q96RE7)", "log2 fold change": 0.002}
{"target": "NEMP1 (UniProt O14524)", "log2 fold change": 0.015}
{"target": "MTHFD1 (UniProt P11586)", "log2 fold change": 0.067}
{"target": "OXSM (UniProt Q9NWU1)", "log2 fold change": 0.018}
{"target": "MT-ATP6 (UniProt P00846)", "log2 fold change": 0.105}
{"target": "OTUD4 (UniProt Q01804)", "log2 fold change": -0.085}
{"target": "MRPL50 (UniProt Q8N5N7)", "log2 fold change": 0.094}
{"target": "NFATC2 (UniProt Q13469)", "log2 fold change": -0.001}
{"target": "NUP205 (UniProt Q92621)", "log2 fold change": -0.071}
{"target": "MRPS24 (UniProt Q96EL2)", "log2 fold change": -0.067}
{"target": "MINK1 (UniProt Q8N4C8)", "log2 fold change": -0.009}
{"target": "NUP85 (UniProt Q9BW27)", "log2 fold change": 0.022}
{"target": "NOP56 (UniProt O00567)", "log2 fold change": -0.44}
{"target": "P4HA2 (UniProt O15460)", "log2 fold change": -0.257}
{"target": "NCAPH (UniProt Q15003)", "log2 fold change": 0.011}
{"target": "MRPS15 (UniProt P82914)", "log2 fold change": -0.007}
{"target": "NA, A0A096LPI6", "log2 fold change": -0.017}
{"target": "NQO1 (UniProt P15559)", "log2 fold change": 0.083}
{"target": "NIBAN1 (UniProt Q9BZQ8)", "log2 fold change": 0.066}
{"target": "MPHOSPH10 (UniProt O00566)", "log2 fold change": -0.26}
{"target": "NCAPD2 (UniProt Q15021)", "log2 fold change": 0.019}
{"target": "NFATC2IP (UniProt Q8NCF5)", "log2 fold change": -0.052}
{"target": "NARS2 (UniProt Q96I59)", "log2 fold change": 0.048}
{"target": "NMT2 (UniProt O60551)", "log2 fold change": 0.01}
{"target": "MTHFS (UniProt P49914)", "log2 fold change": 0.11}
{"target": "NUCKS1 (UniProt Q9H1E3)", "log2 fold change": 0.016}
{"target": "MYH11 isoform 2 (UniProt P35749)", "log2 fold change": 0.061}
{"target": "NUP160 (UniProt Q12769)", "log2 fold change": -0.049}
{"target": "NDUFA12 (UniProt Q9UI09)", "log2 fold change": 0.046}
{"target": "NUDT21 (UniProt O43809)", "log2 fold change": -0.107}
{"target": "NCOA7 (UniProt Q8NI08)", "log2 fold change": 0.021}
{"target": "MON2 isoform 5 (UniProt Q7Z3U7)", "log2 fold change": 0.023}
{"target": "NMRAL1 (UniProt Q9HBL8)", "log2 fold change": 0.035}
{"target": "NMNAT1 (UniProt Q9HAN9)", "log2 fold change": -0.168}
{"target": "MND1 (UniProt Q9BWT6)", "log2 fold change": 0.049}
{"target": "NUDT16 (UniProt Q96DE0)", "log2 fold change": 0.009}
{"target": "NGLY1 (UniProt Q96IV0)", "log2 fold change": -0.071}
